Values joined by “and” are separate entries in the source; they are usually repeats but may differ in a detail not shown here. Equal values may be shown once. Among all 5,500 compounds or so, about 2,000 (36%) were called active. About 18% were inconclusive and are not listed. No stated cut-off is given here; in the data, active means normalized growth mostly below about 0.91 (no sharp cut-off); inconclusive means no clear call, values can overlap the other calls; inactive means mostly above about 0.92. The list shows a part of the results.
Experiment: chemical genetic growth profiling, strain panel (AID 1159580);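 further: tested at 20 µM; growth read once vehicle control cultures reached saturation at 30 °C; 1 = growth at the plate median or of vehicle wells; lower values mean less growth of the strain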
Settings: S. cerevisiae deletion strains, growth OD

Measured: normalized growth

OCC(O)C(O)C(O)C(O)C(O)CO (configuration not stated)
inactive: locus YAL021C, strain ccr4, active compounds read low 0.995 | locus YAL026C, strain drs2, active compounds read low 0.991 | locus YAL030W, strain snc1, active compounds read low 0.99 | locus YBL061C, strain skt5, active compounds read low 0.989 | locus YBR009C, strain hhf1, active compounds read low 1 | locus YBR021W, strain FUR4, active compounds read low 1.02 | locus YBR023C, strain chs3, active compounds read low 0.995 | locus YBR171W, strain sec66, active compounds read low 0.991 | locus YBR229C, strain ROT2, active compounds read low 0.96 | locus YBR231C, strain swc5, active compounds read low 0.991 | locus YBR279W, strain paf1, active compounds read low 0.991 | locus YCL011C, strain gbp2, active compounds read low 0.999 | locus YCL016C, strain dcc1, active compounds read low 0.989 | locus YCL029C, strain bik1, active compounds read low 0.974 | locus YCL061C, strain MRC1, active compounds read low 0.99 | locus YCL069W, strain vba3, active compounds read low 1 | locus YCR088W, strain abp1, active compounds read low 0.989 | locus YDL005C, strain med2, active compounds read low 1 | locus YDL035C, strain GPR1, active compounds read low 1.01 | locus YDL040C, strain nat1, active compounds read low 0.982 | locus YDL074C, strain BRE1, active compounds read low 1.05 | locus YDL101C, strain DUN1, active compounds read low 1.01 | locus YDL185W, strain tfp1, active compounds read low 0.954 | locus YDL192W, strain arf1, active compounds read low 1 | locus YDR001C, strain nth1, active compounds read low 0.99 | locus YDR069C, strain doa4, active compounds read low 0.995 | locus YDR101C, strain arx1, active compounds read low 0.974 | locus YDR137W, strain rgp1, active compounds read low 1.02 | locus YDR159W, strain sac3, active compounds read low 0.98 | locus YDR162C, strain NBP2, active compounds read low 1 | locus YDR195W, strain ref2 0.965 | locus YDR297W, strain sur2, active compounds read low 0.997 | locus YDR318W, strain mcm21, active compounds read low 0.956 | locus YDR334W, strain swr1, active compounds read low 0.987 | locus YDR335W, strain msn5, active compounds read low 0.993 | locus YDR388W, active compounds read low 0.985 | locus YDR392W, strain spt3, active compounds read low 0.99 | locus YDR502C, strain sam2, active compounds read low 1.01 | locus YEL003W, strain gim4, active compounds read low 0.994 | locus YEL037C, strain rad23, active compounds read low 0.992 | locus YEL061C, strain CIN8 (second series), active compounds read low 0.979 | locus YEL061C, strain CIN8, active compounds read low 0.993 | locus YER015W, strain faa2, active compounds read low 0.994 | locus YER016W, strain bim1, active compounds read low 0.983 | locus YER110C, active compounds read low 0.97 | locus YER111C, strain swi4, active compounds read low 0.989 | locus YER155C, strain BEM2 (second series), active compounds read low 0.989 | locus YER155C, strain BEM2, active compounds read low 1 | locus YER167W, strain BCK2, active compounds read low 0.997 | locus YFR010W, strain ubp6, active compounds read low 0.99 | locus YGL078C, strain dbp3, active compounds read low 1.01 | locus YGL086W, strain mad1, active compounds read low 1.01 | locus YGL167C, strain pmr1, active compounds read low 0.996 | locus YGL173C, strain kem1, active compounds read low 1 | locus YGL227W, strain vid30, active compounds read low 0.992 | locus YGL240W, strain doc1, active compounds read low 1 | locus YGL248W, strain PDE1, active compounds read low 1.02 | locus YGL253W, strain hxk2, active compounds read low 0.989 | locus YGR135W, strain pre9, active compounds read low 1.05 | locus YGR252W, strain gcn5, active compounds read low 1.1 | locus YHR013C, strain ard1, active compounds read low 0.981 | locus YHR027C, strain rpn1, active compounds read low 1 | locus YHR030C, strain SLT2, active compounds read low 0.998 and 0.954 | locus YHR079C, strain IRE1 (second series), active compounds read low 0.992 | locus YHR079C, strain IRE1, active compounds read low 0.973 | locus YHR094C, strain hxt1, active compounds read low 0.965 | locus YHR129C, strain ARP1, active compounds read low 1.02 | locus YHR142W, strain chs7, active compounds read low 0.995 | locus YHR200W, strain rpn10, active compounds read low 0.991 | locus YIL066C, strain RNR3, active compounds read low 0.995 | locus YIL073C, strain SPO22, active compounds read low 1.07 | locus YIL125W, strain kgd1, active compounds read low 0.967 | locus YIR030C, strain dcg1, active compounds read low 1.01 | locus YJL092W, strain hpr5, active compounds read low 0.993 | locus YJL095W, strain BCK1 (second series), active compounds read low 0.993 | locus YJL095W, strain BCK1, active compounds read low 1.09 and 0.974 | locus YJL115W, strain asf1, active compounds read low 0.982 | locus YJL129C, strain trk1, active compounds read low 1 | locus YJL134W, strain LCB3, active compounds read low 0.985 | locus YJL154C, strain vps35, active compounds read low 0.991 | locus YJL164C, strain tpk1, active compounds read low 0.994 | locus YJL166W, strain qcr8, active compounds read low 0.996 | locus YJL168C, strain set2, active compounds read low 0.984 | locus YJL187C, strain SWE1 (second series), active compounds read low 1.01 | locus YJL187C, strain SWE1, active compounds read low 1 | locus YJR043C, strain POL32, active compounds read low 1.02 | locus YJR066W, strain TOR1, active compounds read low 0.927

— PubChem BioAssay AID1159580 (chemical genetic matrix, 2015)
